Unmarked numbers belong to inactive results. No rule for the calls is given here.
Each compound was assayed against Pantothenate synthetase (Mycobacterium tuberculosis (strain ATCC 25618 / H37Rv)) (UniProt P9WIL5) (assay: Recombinant Mtb pantothenate synthetase (PanC) inhibitors, coupled enzyme, confirmatory (AID 375;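 also: 0% = full reaction with vehicle and 100% = no enzyme background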)). Conditions: coupled enzyme assay; at 10 µM, hits give high values.
Sequence of Pantothenate synthetase (Mycobacterium tuberculosis (strain ATCC 25618 / H37Rv)) (P9WIL5 whole entry, looked up): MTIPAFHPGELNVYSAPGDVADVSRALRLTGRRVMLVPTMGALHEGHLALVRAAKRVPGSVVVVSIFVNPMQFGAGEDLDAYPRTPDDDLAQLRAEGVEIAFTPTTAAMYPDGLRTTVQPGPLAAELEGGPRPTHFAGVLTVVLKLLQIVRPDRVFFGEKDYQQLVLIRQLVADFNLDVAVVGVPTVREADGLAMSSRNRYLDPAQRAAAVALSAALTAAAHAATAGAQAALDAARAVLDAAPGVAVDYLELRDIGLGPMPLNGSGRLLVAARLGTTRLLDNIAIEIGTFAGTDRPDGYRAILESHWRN

Row | SMILES | inhibition [%]
1 | N#CC1=C(N)N(c2ccccc2)C(c2ccco2)C1(C#N)C#N (stereo not given) | 2
2 | CCOC(=O)C1=C(N)OC2=C(C(=O)CC(C)(C)C2)C1c1ccoc1 (stereo not given) | 0
3 | Cn1cc(NC(=O)c2cc(NC(=O)c3cc(NC=O)cn3C)cn2C)cc1C(=O)NCCC(=N)N | 10
4 | O/N=C/c1ccc(OCC(O)COc2ccc(/C=N/O)cc2)cc1 | 0
5 | CS(=O)(=O)Nc1ccc(C(=O)NCCc2ccccc2)cc1 | 0
6 | COc1cccc(NC(=O)Cc2nnc(SCC(=O)c3ccccc3)n2C)c1 | 0
7 | CCn1c(SCC(N)=O)nnc1-c1ccc(S(=O)(=O)N2CCN(C)CC2)cc1 | 0
8 | CCOC(=O)C1CCCN(Cc2nc(N)nc(Nc3ccccc3)n2)C1 (stereo not given) | 10
9 | O=C(NCc1cccs1)c1cc2c(s1)CS(=O)(=O)C2 | 1
10 | CCOC(=O)c1ccc(NC(=O)CCc2nc(-c3ccc(C)cc3)no2)cc1 | 0
11 | O=C(O)CN(c1ccccc1)C1SC(=O)NC1=O (stereo not given) | 0
12 | C=CCn1c(-c2cccs2)nc2nc3ccccc3nc21 | 0
13 | CN(C(=O)c1ccncc1)C1CC(C)(C)N(O)C(C)(C)C1 | 0
14 | COC(=O)CNC(=O)c1c(C)cc(=O)oc1C | 3
15 | CN(C)S(=O)(=O)c1ccc(C(=O)NCc2cccs2)cc1 | 4
16 | O=S1(=O)CC(N2CCCCC2)C(N2CCCCC2)C1 (stereo not given) | 6
17 | COCCN(Cc1cc2cccc(C)c2[nH]c1=O)C(=O)c1ccccc1 | 0
18 | O=c1c2ccccc2nc(SCc2nnc(-c3ccccc3Br)o2)n1-c1ccccc1 | 0
19 | Cn1cc(CC(=O)Nc2cccc(C#N)c2)c2ccccc21 | 6
20 | CN1CC(=O)N(CC(=O)NCCc2ccc(F)cc2)c2ccccc2C1=O | 0

Row | SMILES | inhibition [%]
21 | CC1=C(C(N)=O)C(c2cccnc2)n2nc(SCc3ccccc3Cl)nc2N1 (stereo not given) | 0
22 | CCc1nnc(NC(=O)NCN2C(=O)C3C4C=CC(C4)C3C2=O)s1 (stereo not given) | 0
23 | O=C(CSc1nnc2ccccn12)c1ccccc1 | 0
24 | COc1ccc(N(CC(=O)Nc2ccccc2SC)S(C)(=O)=O)cc1OC | 2
25 | Cc1nc(SCC(=O)Nc2cc(C)on2)c2c3c(sc2n1)CCCC3 | 4
26 | Cc1cccc2cc(CN(CCN3CCCC3)C(=O)NC3CCCCC3)c(=O)[nH]c12 | 0
27 | Cn1cccc1Cc1nnc(SCC(=O)Nc2ccccc2F)n1-c1ccc(F)cc1 | 0
28 | Cc1csc(NC(=O)c2ccco2)n1 | 0
29 | CC1=C(C(=O)OCC(C)C)C(c2cc3c(cc2Br)OCO3)NC(=O)N1C (stereo not given) | 0
30 | Cc1ccc(S(=O)(=O)NCCCNC(=O)N2CCOCC2)cc1 | 0
31 | Cc1cc2nc3c(nc2cc1C)C1(C(=O)O)CCC3(C)C1(C)C (stereo not given) | 0
32 | Cc1cc(C)n2c(SCC(=O)Nc3cc(C)on3)nnc2n1 | 17
33 | CCOc1ccc2[nH]cc(C(=O)N3CCN(CC)CC3)c(=O)c2c1 | 0
34 | COc1cccc(C(c2nnnn2Cc2ccccc2)N2CCN(C(=O)c3ccco3)CC2)c1OC (stereo not given) | 4
35 | CCN1CCN(Cc2nc3c(c(=O)[nH]c(=O)n3C)n2Cc2ccccc2Cl)CC1 | 2
36 | O=C(NC1CCCCC1)C1CC(O)CN1C(=O)OCc1ccccc1 (stereo not given) | 0
37 | COCCN(Cc1cc2cc3c(cc2n2nnnc12)OCO3)C(=O)c1ccccc1F | 2
38 | O=C(NC1CCCC1)c1ccc2nc[nH]c2c1 | 0
39 | COc1cc(SC)ccc1C(=O)Nc1ccccc1C#N | 0
40 | Cc1nnc(SCCn2c(Br)nc3c2c(=O)n(C)c(=O)n3C)s1 | 1

Source: PubChem BioAssay
